According to PubChem BioAssay AID1159580 (chemical genetic matrix, 2015):
Out of some 5,500 compounds screened, about 2,000 (36%) were called active. Another 18% or so got no clear call; they are omitted. Rule as the data show it: active = normalized growth mostly below about 0.91 (no sharp cut-off); inconclusive = no clear call, values can overlap the other calls; inactive = mostly above about 0.92. The list shows a part of the results.

Assay: chemical genetic growth profiling, strain panel (AID 1159580);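 also: tested at 20 µM; growth read once vehicle control cultures reached saturation at 30 °C; 1 = growth at the plate median or of vehicle wells; lower values mean less growth of the strain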
Details: S. cerevisiae deletion strains, growth OD

Measured: normalized growth

Oc1ccc2c(c1)O[C@H](c1ccc(O)c(O)c1)[C@@H](O)C2
inactive: locus YAL013W, strain DEP1, stronger effect = lower value 1.03 | locus YAL021C, strain ccr4, stronger effect = lower value 1.02 | locus YAL026C, strain drs2, stronger effect = lower value 1.03 | locus YAL030W, strain snc1, stronger effect = lower value 1.02 | locus YBL061C, strain skt5, stronger effect = lower value 1.04 | locus YBR009C, strain hhf1, stronger effect = lower value 1.03 | locus YBR021W, strain FUR4, stronger effect = lower value 1.04 | locus YBR023C, strain chs3, stronger effect = lower value 1.03 | locus YBR171W, strain sec66, stronger effect = lower value 1.03 | locus YBR229C, strain ROT2, stronger effect = lower value 1.03 | locus YBR231C, strain swc5, stronger effect = lower value 1.03 | locus YBR279W, strain paf1, stronger effect = lower value 1.02 | locus YCL011C, strain gbp2, stronger effect = lower value 1.02 | locus YCL016C, strain dcc1, stronger effect = lower value 1.02 | locus YCL029C, strain bik1, stronger effect = lower value 1.02 | locus YCL061C, strain MRC1, stronger effect = lower value 1.02 | locus YCL069W, strain vba3, stronger effect = lower value 1.03 | locus YCR088W, strain abp1, stronger effect = lower value 1.02 | locus YDL005C, strain med2, stronger effect = lower value 1.02 | locus YDL035C, strain GPR1, stronger effect = lower value 1.07 | locus YDL040C, strain nat1, stronger effect = lower value 1.03 | locus YDL074C, strain BRE1, stronger effect = lower value 1.08 | locus YDL101C, strain DUN1, stronger effect = lower value 1.03 | locus YDL134C, strain PPH21, stronger effect = lower value 1.05 | locus YDL185W, strain tfp1, stronger effect = lower value 0.989 | locus YDL192W, strain arf1, stronger effect = lower value 1.03 | locus YDR001C, strain nth1, stronger effect = lower value 1.03 | locus YDR069C, strain doa4, stronger effect = lower value 1.03 | locus YDR101C, strain arx1, stronger effect = lower value 1 | locus YDR137W, strain rgp1, stronger effect = lower value 1.01 | locus YDR150W, strain NUM1, stronger effect = lower value 1.03 | locus YDR159W, strain sac3, stronger effect = lower value 1.04 | locus YDR162C, strain NBP2, stronger effect = lower value 1.04 | locus YDR195W, strain ref2 0.991 | locus YDR297W, strain sur2, stronger effect = lower value 1.03 | locus YDR318W, strain mcm21, stronger effect = lower value 1.01 | locus YDR334W, strain swr1, stronger effect = lower value 1.04 | locus YDR335W, strain msn5, stronger effect = lower value 1.03 | locus YDR388W, stronger effect = lower value 0.992 | locus YDR392W, strain spt3, stronger effect = lower value 1.03 | locus YDR502C, strain sam2, stronger effect = lower value 0.993 | locus YEL003W, strain gim4, stronger effect = lower value 1.03 | locus YEL037C, strain rad23, stronger effect = lower value 1.02 | locus YEL061C, strain CIN8 (second series), stronger effect = lower value 1.03 | locus YEL061C, strain CIN8, stronger effect = lower value 1.03 | locus YER015W, strain faa2, stronger effect = lower value 1.02 | locus YER016W, strain bim1, stronger effect = lower value 1.02 | locus YER110C, stronger effect = lower value 1.02 | locus YER111C, strain swi4, stronger effect = lower value 1.03 | locus YER155C, strain BEM2 (second series), stronger effect = lower value 1.03 | locus YER155C, strain BEM2, stronger effect = lower value 1.03 | locus YER167W, strain BCK2, stronger effect = lower value 1.03 | locus YFR010W, strain ubp6, stronger effect = lower value 1.02 | locus YGL078C, strain dbp3, stronger effect = lower value 1.01 | locus YGL086W, strain mad1, stronger effect = lower value 0.997 | locus YGL167C, strain pmr1, stronger effect = lower value 1.02 | locus YGL173C, strain kem1, stronger effect = lower value 1.04 | locus YGL227W, strain vid30, stronger effect = lower value 1.03 | locus YGL240W, strain doc1, stronger effect = lower value 1.03 | locus YGL248W, strain PDE1, stronger effect = lower value 1.06 | locus YGL253W, strain hxk2, stronger effect = lower value 1.02 | locus YGR078C, strain PAC10, stronger effect = lower value 1.04 | locus YGR135W, strain pre9, stronger effect = lower value 1.01 | locus YGR252W, strain gcn5, stronger effect = lower value 0.989 | locus YHR013C, strain ard1, stronger effect = lower value 1.02 | locus YHR027C, strain rpn1, stronger effect = lower value 1.02 | locus YHR030C, strain SLT2, stronger effect = lower value 1.03 | locus YHR079C, strain IRE1 (second series), stronger effect = lower value 1 | locus YHR094C, strain hxt1, stronger effect = lower value 0.99 | locus YHR129C, strain ARP1, stronger effect = lower value 1.03 | locus YHR142W, strain chs7, stronger effect = lower value 1.04 | locus YHR200W, strain rpn10, stronger effect = lower value 1 | locus YIL066C, strain RNR3, stronger effect = lower value 1.04 | locus YIL073C, strain SPO22, stronger effect = lower value 1.1 | locus YIL125W, strain kgd1, stronger effect = lower value 1.02 | locus YIR030C, strain dcg1, stronger effect = lower value 1 | locus YJL092W, strain hpr5, stronger effect = lower value 1.02 | locus YJL095W, strain BCK1 (second series), stronger effect = lower value 1.03 | locus YJL095W, strain BCK1, stronger effect = lower value 1.08 | locus YJL115W, strain asf1, stronger effect = lower value 1.02 | locus YJL129C, strain trk1, stronger effect = lower value 1.04 | locus YJL134W, strain LCB3, stronger effect = lower value 1.03 | locus YJL154C, strain vps35, stronger effect = lower value 1.02 | locus YJL164C, strain tpk1, stronger effect = lower value 1.03 | locus YJL166W, strain qcr8, stronger effect = lower value 1.03 | locus YJL168C, strain set2, stronger effect = lower value 1.01 | locus YJL187C, strain SWE1 (second series), stronger effect = lower value 1.04 | locus YJL187C, strain SWE1, stronger effect = lower value 1.03 | locus YJR043C, strain POL32, stronger effect = lower value 1.06 | locus YKL009W, strain mrt4, stronger effect = lower value 1.01 | locus YKL068W, stronger effect = lower value 0.988 | locus YKL085W, strain MDH1 (second series), stronger effect = lower value 1.01 | locus YKL085W, strain MDH1, stronger effect = lower value 1.01 | locus YKL160W, strain elf1, stronger effect = lower value 1.02 | locus YKL190W, strain CNB1, stronger effect = lower value 1.03 | locus YKR001C, strain vps1, stronger effect = lower value 1.04 | locus YKR026C, strain gcn3, stronger effect = lower value 1.02 | locus YKR091W, strain srl3, stronger effect = lower value 1.03 | locus YLL001W, strain dnm1, stronger effect = lower value 1.02 | locus YLL026W, stronger effect = lower value 1.03 | locus YLL041C, strain sdh2, stronger effect = lower value 1.03 | locus YLR027C, strain aat2, stronger effect = lower value 1.02 | locus YLR039C, strain RIC1, stronger effect = lower value 1.23 | locus YLR058C, strain SHM2, stronger effect = lower value 1.04 | locus YLR102C, strain apc9, stronger effect = lower value 0.992 | locus YLR221C, strain rsa3, stronger effect = lower value 1.02 | locus YLR258W, strain gsy2, stronger effect = lower value 1.03 | locus YLR262C, strain YPT6 (second series), stronger effect = lower value 1.04 | locus YLR262C, strain YPT6, stronger effect = lower value 1.25 | locus YLR268W, strain sec22, stronger effect = lower value 1.02 | locus YLR320W, strain mms22, stronger effect = lower value 1.05 | locus YLR330W, strain CHS5, stronger effect = lower value 1.03 | locus YLR342W, strain FKS1, stronger effect = lower value 1.03 | locus YLR357W, strain rsc2, stronger effect = lower value 1.06 | locus YLR370C, strain arc18, stronger effect = lower value 1.04 | locus YLR371W, strain rom2, stronger effect = lower value 1.02 | locus YLR384C, strain iki3, stronger effect = lower value 1.03 | locus YLR418C, strain cdc73, stronger effect = lower value 1.03 | locus YML016C, strain PPZ1, stronger effect = lower value 1.03 | locus YML032C, strain rad52, stronger effect = lower value 1.01 | locus YML120C, strain ndi1, stronger effect = lower value 1.03 | locus YML124C, strain tub3, stronger effect = lower value 1.01 | locus YMR058W, strain fet3, stronger effect = lower value 1.02 | locus YMR078C, strain ctf18, stronger effect = lower value 0.992 | locus YMR125W, strain sto1, stronger effect = lower value 1.02 | locus YMR129W, stronger effect = lower value 1.03 | locus YMR205C, strain PFK2, stronger effect = lower value 1.06 | locus YMR223W, strain ubp8, stronger effect = lower value 0.999 | locus YMR231W, strain pep5, stronger effect = lower value 1.01 | locus YMR307W, strain GAS1, stronger effect = lower value 1.2 | locus YNL067W, strain RPL9B, stronger effect = lower value 1.02 | locus YNL071W, strain lat1, stronger effect = lower value 1.05 | locus YNL153C, strain GIM3, stronger effect = lower value 1.04 | locus YNL209W, strain ssb2, stronger effect = lower value 1.01 | locus YNL233W, strain BNI4, stronger effect = lower value 1.04 | locus YNL248C, strain rpa49, stronger effect = lower value 1.03 | locus YNL250W, strain rad50, stronger effect = lower value 1.01 | locus YNL271C, strain bni1, stronger effect = lower value 1.03 | locus YNL298W, strain CLA4, stronger effect = lower value 1.01 | locus YNL307C, strain MCK1, stronger effect = lower value 1.01 | locus YNL322C, strain KRE1 (second series), stronger effect = lower value 1.02 | locus YNR049C, strain mso1, stronger effect = lower value 1.03 | locus YNR052C, strain pop2, stronger effect = lower value 1 | locus YOL012C, strain htz1 0.833 | locus YOL147C, strain pex11, stronger effect = lower value 0.996 | locus YOR001W, strain rrp6, stronger effect = lower value 1.03 | locus YOR061W, strain CKA2, stronger effect = lower value 1.04 | locus YOR069W, strain VPS5, stronger effect = lower value 1.03 | locus YOR070C, strain gyp1, stronger effect = lower value 1.03 | locus YOR080W, strain dia2, stronger effect = lower value 1.02 | locus YOR083W, strain WHI5, stronger effect = lower value 1.02 | locus YOR106W, strain vam3, stronger effect = lower value 1.03 | locus YOR136W, strain idh2, stronger effect = lower value 0.996 | locus YOR144C, strain elg1, stronger effect = lower value 0.992 | locus YOR184W, strain ser1, stronger effect = lower value 1.05 | locus YOR265W, strain rbl2, stronger effect = lower value 1.03 | locus YOR270C, strain vph1, stronger effect = lower value 1.06 | locus YOR290C, strain snf2, stronger effect = lower value 1.05 | locus YOR316C, strain cot1, stronger effect = lower value 0.999 | locus YPL051W, strain arl3, stronger effect = lower value 1.01 | locus YPL078C, strain atp4, stronger effect = lower value 1.02 | locus YPL106C, strain sse1, stronger effect = lower value 0.998 | locus YPL240C, strain hsp82, stronger effect = lower value 1.02 | locus YPR119W, strain clb2, stronger effect = lower value 0.996 | locus YPR141C, strain kar3, stronger effect = lower value 1.01 | locus YPR163C, strain tif3, stronger effect = lower value 0.999 | locus YPR167C, strain met16, stronger effect = lower value 0.996 | strain wtn01, stronger effect = lower value 1.02
